The results in this text go back to PubChem BioAssay AID624125 (The Scripps Research Institute Molecular Screening Center, 2012).

Where “and” joins values, the source holds several entries; their conditions need not be identical. Equal entries are not always repeated. Out of some 360,000 compounds screened, about 2,600 (0.72%) were called active. This is one part of a sample in which actives are shown more often than they occur.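 The calls were made as follows: active = inhibition above its plate's cutoff, the mean inhibition of sample wells plus 3 SD (cut at about 27% in these data); inactive = the rest.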

The target in this assay is Muscarinic acetylcholine receptor M4 (Homo sapiens) (UniProt P08173). The experiment in a line: CHRM4 blockers of acetylcholine calcium response – CHO cells, Fluo-8 calcium fluorescence, primary screen (AID 624125).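 Also: 0% = acetylcholine EC80 with DMSO and 100% = DMSO without agonist.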 The following applies: CHO-hM4 cells, ACh EC80, Fluo-8 calcium fluorescence; at 3 µM; stronger effect = higher value.
Chain of Muscarinic acetylcholine receptor M4 (Homo sapiens) (P08173 whole entry, looked up): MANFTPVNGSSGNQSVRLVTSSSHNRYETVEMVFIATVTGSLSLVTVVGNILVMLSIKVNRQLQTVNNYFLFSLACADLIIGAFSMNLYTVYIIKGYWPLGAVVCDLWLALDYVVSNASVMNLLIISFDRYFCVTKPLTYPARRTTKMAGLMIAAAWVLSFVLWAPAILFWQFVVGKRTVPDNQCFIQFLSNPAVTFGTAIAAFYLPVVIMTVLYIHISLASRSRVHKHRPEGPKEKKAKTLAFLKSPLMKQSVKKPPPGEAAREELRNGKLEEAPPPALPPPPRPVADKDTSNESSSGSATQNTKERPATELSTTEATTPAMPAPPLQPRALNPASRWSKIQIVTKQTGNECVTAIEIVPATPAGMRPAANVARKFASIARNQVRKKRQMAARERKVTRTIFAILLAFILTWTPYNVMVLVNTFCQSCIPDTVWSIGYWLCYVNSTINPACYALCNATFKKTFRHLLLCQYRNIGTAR
What is called inhibition is the drop in the measured response relative to a control, in per cent. As to `COc1cccc(CNC(=O)CCC2CCCN(Cc3ccc(OC(F)F)cc3)C2)c1` (stereo not given), the inhibition was 8.05% (inactive). With `COC(=O)[C@@H](NC(=O)Nc1cc(Cl)ccc1C)C(C)C`, the inhibition was 8.25% (inactive). For the compound `O=[N+]([O-])c1ccc(CN2CC(N3CC=CC3)CS2(=O)=O)cc1` (stereo not given), the inhibition is -1.16% (inactive). As to `COc1nnc(-c2ccc(C)c(S(=O)(=O)N(C)C)c2)c2ccccc12`, the inhibition was 2.31% (inactive). With `C#C[C@]1(O)CC[C@H]2[C@@H]3CCC4=CC(=O)CC[C@@H]4[C@H]3CC[C@@]21CC` the figure was -4.91% (inactive) and 3.68% (inactive). With `CC(C)(C)C(=O)/C(C#N)=C/c1ccc(O)cc1`, the inhibition is 3.63% (inactive). With `NC(=O)c1cc(S(=O)(=O)NCCCc2ccco2)cs1` the figure was 3.61% (inactive). Next, `COc1cccc(CNc2nc(NCc3ccccc3OC)nc3ccsc23)c1`: 13.8% (inactive).

Take `Nc1cc2c(cc1Br)-c1ccc(F)cc1C2=O`: the inhibition was -3.7% (inactive). With `C#CC(CCN1CCCCC1)(OC)c1ccccc1` (stereo not given) the figure was 44.6% (active). Next, `CCc1cccc(NC(=O)COC(=O)c2cc(=O)c3ccccc3o2)c1`: -0.31% (inactive); `Cc1nc2sc(C(=O)c3ccccc3)c(N)c2c2c1CCCC2`: 29.8% (active); `CN(C)CC/C=C1\c2ccccc2CSc2ccccc21`: 83% (active).

As to `COc1ccccc1C1SCCN1C(=O)c1ccc([N+](=O)[O-])cc1` (stereo not given), the inhibition was 57% (active). Regarding `OCCC1CN(Cc2ccc3nsnc3c2)CCN1C1CCCC1` (stereo not given), the inhibition was 47.5% (active). In the case of `CN(Cc1c(F)cccc1Cl)S(=O)(=O)c1cccs1`, the inhibition was -12.9% (inactive). Turning to `O=C1C2(c3ccccc3)CN(CCCO)CC1(c1ccccc1)CN(CCCO)C2`, the inhibition was 4.09% (inactive). With `CCC1C=C(c2ccccc2)C=CN=C1N(CC)CC` (stereo not given) the figure was 35% (active); with `Cc1ccc(S(=O)(=O)/N=C2\C=C(NS(=O)(=O)c3ccc(C)cc3)C(=O)c3ccccc32)cc1`, 4.16% (inactive); with `CC(C)N1CCC(N2CCN(Cc3cccnc3)CC2CCO)CC1` (stereo not given), -8.19% (inactive).

In the case of `CCOC(=O)[C@H]1[C@H]2COc3ccccc3[C@@H]2N2C(=O)CN(Cc3ccccc3)C(=O)[C@@]12C`, the inhibition was -1.92% (inactive). Next, `CCOC(=O)C1=CN(Cc2ccc(Br)cc2)S(=O)(=O)NC1C` (stereo not given): -12.5% (inactive). On to `COc1ccc(CC2(CO)CCN(Cc3cnn(C)c3)CC2)cc1`, for which the inhibition is -5.66% (inactive). As to `CCOC(=O)C1C(c2ccc(O)cc2)NC(=O)NC1(O)C(F)(F)F` (stereo not given), the inhibition was 5.66% (inactive). Next, `CCC(C)[C@H](NC(=O)N1CCn2c1nc1ccccc12)C(=O)NCc1ccc(OC)cc1` (stereo not given in full): -15.9% (inactive); `COc1ccccc1C(CNC(=O)c1cccc(NS(=O)(=O)c2ccc(Br)cc2)c1)N(C)C` (stereo not given): 10.7% (inactive); `CC(=O)NC(C(=O)NCC(N)=O)C(C)C` (stereo not given): -7.93% (inactive). Turning to `c1ccc2c(C[n+]3csc4ccccc43)cccc2c1`, the inhibition was 30.1% (active).

For `CCCCN(CCCC)CCC(O)c1cc2c(Cl)cc(Cl)cc2c2cc(C(F)(F)F)ccc12` (stereo not given), the inhibition was -6.99% (inactive). Next, `CC(=O)Nc1ccccc1OC(C)C(=O)N1CCC(C)CC1` (stereo not given): -7.56% (inactive); `CC1=NN(c2cccc(Cl)c2)C(=O)C12CC(C)=C(C)CS2` (stereo not given): -0.34% (inactive); `CCOc1ccc(S(=O)(=O)Nc2ccc(C(=O)NCCCN3CCCC3=O)cc2)cc1`: -0.83% (inactive). Next, `O=C(Nc1ccc(F)cc1)c1cc2c(s1)CCCC2`: 1.82% (inactive); `O=C(C1CCN(CC2CCCCC2)CC1)N1CCCC1`: -6.1% (inactive). Next, `CN(Cc1nc(-c2cnccn2)no1)Cc1n[nH]c2c1CCCCC2`: 37.3% (active); `COc1ccc(C(O)(C2CCCCC2)C(CN2CCCC2)c2ccccc2)cc1` (stereo not given): 5.79% (inactive).

On to `CCCC(C(=O)OCCN(CC)CC)(c1ccccc1)c1ccccc1`, for which the inhibition was 42.8% (active). `CCOC(=O)c1cnc(Nc2nc3ccccc3o2)nc1CSC(=S)N1CCCCC1`: the inhibition is -1.75% (inactive). Next, `O=C(NCc1ccc2c(c1)OCO2)C1CCCN(S(=O)(=O)c2cccs2)C1` (stereo not given): -10.7% (inactive).

Consider `O=C(Nc1ccccc1C(=O)N1CCOCC1)c1ccc(Cl)cc1`, for which the inhibition was -14.3% (inactive). On to `O=[N+]([O-])c1cc(S(=O)(=O)CCCN2CCOCC2)ccc1F`, for which the inhibition is -17.3% (inactive).

In the case of `Cn1cccc1C(=O)N1CCc2ccccc2C1`, the inhibition was 10.4% (inactive). Turning to `COc1ccccc1CNc1nc(Nc2ccccc2Cl)c2sccc2n1`, the inhibition was 3.54% (inactive). On to `Cc1nc2c(OCc3ccc(Cl)cc3Cl)cccn2c1N(C)CC1CC1`, for which the inhibition was 38% (active).

On to `COc1ccc(OCCCCN2CCC(C)CC2)cc1`, for which the inhibition is 9.1% (inactive).

Turning to `COc1ccc(COC(=O)c2n[nH]c3ccccc23)cc1F`, the inhibition was 3.64% (inactive). With `CC(C)(C)NC(=O)/C(=C/c1cccnc1)NC(=O)c1ccco1` the figure was -1.31% (inactive); with `COc1ccc(-c2nc(N)sc2C2(O)C(=O)Nc3c(Br)cc(F)cc32)cc1OC` (stereo not given), -0.95% (inactive).

Regarding `CCc1nc2c(OCCOc3ccc(F)cc3)cccn2c1N(C)C(=O)c1ccccc1F`, the inhibition is 1.61% (inactive). Next, `O=C(CN1CCOc2ccccc21)N1CCC(Cc2ccccc2)CC1`: -1.37% (inactive); `CN(O)C(=S)c1ccccc1`: 31.7% (active).

As to `Cc1ccc(S(=O)(=O)N2CCCC(C(=O)N3CCN(C)CC3)C2)cc1` (stereo not given), the inhibition is 11.1% (inactive). As to `CCOC(=O)c1nnn(-c2nonc2-n2cccc2)c1CN1CCC(C(=O)OCC)CC1`, the inhibition was 0.5% (inactive). Consider `CC(c1ccccn1)N(C)C(=O)c1ccc2nc(Cc3cccc(Cl)c3)oc2c1` (stereo not given), for which the inhibition is 0.98% (inactive). Regarding `Cc1c(C(=O)NC2CCCCC2)oc2ccccc12`, the inhibition was -11.4% (inactive). Next, `Cn1nccc1C(=O)NC1CCCc2c1cnn2-c1ccc(F)cc1F` (stereo not given): 4.7% (inactive); `O=C(O)CC12CC3CC(C1)CC(n1ncc(NCc4ccc(F)cc4)c(Cl)c1=O)(C3)C2`: 4.05% (inactive). Next, `Nc1nc(NCc2ccccc2)n(-c2ccccc2)n1`: -15.7% (inactive); `Cc1ccc(OCCCC(=O)N2CCOCC2)c(C)c1`: -1.8% (inactive); `CC(=O)c1c(C)[nH]c(C(=O)COC(=O)c2cccc(S(=O)(=O)N(C)c3ccccc3)c2)c1C`: 54.5% (active). With `O=C1CCCC(O)=C1N=Nc1ccc2ncsc2c1` the figure was 9.09% (inactive). Take `CC(C)c1ccc(OCC(O)CN2CCN(c3ccccn3)CC2)cc1` (stereo not given): the inhibition is -9.52% (inactive).

With `O=C1CSC(c2ccc(Cl)cc2)N1` (stereo not given), the inhibition was 27.7% (active). Next, `CCN(CC(=O)Nc1ccc(NC(C)=O)cc1)C(=O)C1CC(=O)N(Cc2ccc(C)cc2)C1` (stereo not given): -10% (inactive); `Cc1ccc(NC(=O)COC(=O)C2C3CC4OC(=O)C2C4C3)cc1Cl` (stereo not given): 15.9% (inactive); `CCC(Sc1nncn1C)C(=O)Nc1nnc(-c2ccc(Cl)cc2)s1` (stereo not given): -32.3% (inactive). As to `CCOc1ccc(N(CC)S(=O)(=O)c2cccc3nsnc23)cc1`, the inhibition was 4.82% (inactive).

For `O=C(CS(=O)(=O)Cc1ccccc1)Nc1cccnc1`, the inhibition is -2.16% (inactive). With `Cc1ccc(C(C)C)cc1OCCN1CCCC1` the figure was 9.89% (inactive); with `COc1ccc(C)cc1NC(=O)C(OC(=O)c1cccc(S(=O)(=O)N(C)c2ccccc2)c1)c1ccccc1` (stereo not given), 5.12% (inactive). With `C[C@H](NC(=O)c1nc[nH]c1C(=O)NCC(=O)OC(C)(C)C)C(=O)OCc1ccccc1` the figure was 17.7% (inactive). With `CCOCCCNC(=O)C(NC(=O)c1ccc(=O)[nH]c1)c1ccc(C)cc1` (stereo not given), the inhibition is -5.59% (inactive). Regarding `CN(CCc1ccccc1)c1ccc([N+](=O)[O-])cn1`, the inhibition was 10.7% (inactive). `O=C(NCc1ccccc1)[C@H]1C[C@@H]1[C@H](NP(=O)(c1ccccc1)c1ccccc1)c1ccccc1`: the inhibition is -6.36% (inactive). As to `CCN1CCN(c2ccc(S(=O)(=O)N3CCCCC3)cc2NC(=O)c2cccc(NC(C)=O)c2)CC1`, the inhibition is -6.66% (inactive).
